Screening results as filed in PubChem.
HT1080 IDH1KD tx: toxicity to HT-1080 IDH1 knockdown cells (counter line). HT-1080 IDH1 knockdown viability, ATP luminescence, 48 h. AID 686971. Potency, µM (top dose mostly 46.1 µM), for the others: top-dose activity, negative = toxicity, hits mostly cytotoxic. 360,000 compounds, 2% hits;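 further: potency means the concentration at half of the fitted maximal effect; 0% = DMSO wells and -100% = cell-free medium wells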
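HT-1080-IDH1KD cells (IDH1 knocked down), 750/well in RPMI with 5% FBS, treated with compound 48 h at 37 degrees C. Viability by CellTiter-Glo luminescence, normalised to DMSO and no-cell wells; concentration-response curves classed.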
DT40 TDP1 no CPT: qHTS for Inhibitors of human tyrosyl-DNA phosphodiesterase 1 (TDP1): qHTS in cells in absence of CPT | DT40 Tdp1-/- hTDP1 cells, no CPT, ATP luminescence, 48 h | Potency, µM (doses to about 46.2 µM), for the others: at the highest dose activity change, negative = growth inhibition, most hits filed as inhibitors | 420,000 compounds, 15% hits | AID 686978, 2013; further: potency means the concentration at half of the fitted maximal effect; nearly all actives have a fitted effect of over 55% in size
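Luminescent ATP content (CellTiter-Glo) served as the growth readout. Knockout chicken DT40 cells expressing human TDP1 were exposed to compounds without camptothecin for a minimum 48 hr at 37 °C.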
HT1080-NT tox: kills 2HG-producing HT-1080-NT fibrosarcoma cells. HT-1080-NT fibrosarcoma viability, CellTiter-Glo ATP luminescence, 48 h. Potency, µM (series often up to 46.1 µM), inactives show top-dose activity, negative = less viability, actives largely listed as cytotoxic. 360,000 compounds, 1.6% hits;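 further: NT is the 2HG producing partner of a matched IDH1 knockdown line; potency means the concentration at half of the fitted maximal effect; 0% = DMSO-treated cells and -100% = media-only wells without cells; nearly all actives have a fitted effect of over 55% in size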
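Read-out is CellTiter-Glo luminescence after 10 minutes at room temperature, following 48 hours' compound treatment of HT-1080-NT cells (750 cells/well, RPMI, 5% FBS, 37 degrees C).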
DT40 TDP1 CPT: DT40-hTDP1 cell growth loss with CPT | Potency, µM (top dose mostly 46.2 µM), for inactives: at the highest dose activity change, negative = growth inhibition, usual class: inhibitors | chicken DT40 Tdp1-/-;hTDP1 cells + 20 nM CPT, ATP luminescence, 48 h | 420,000 compounds, 12% hits; further: potency means the concentration at half of the fitted maximal effect; nearly all actives have a fitted effect of over 55% in size
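Chicken DT40 Tdp1-/- cells stably complemented with human TDP1 were seeded at 400 cells/well in medium containing 20 nM camptothecin, exposed to pin-transferred compounds, and grown at 37 °C for at least 48 hr. Viability was read as ATP luminescence.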
IL1B secr inh: inflammasome signaling inhibition, IL-1 beta readout | THP-1 LPS/ATP IL-1B secretion, AlphaLISA, 16 h; stronger effect = lower value | AID 743279 | activity change, % at 57.5 µM | 360,000 compounds, 4.7% hits; in the data active means activity change below about -50%; inconclusive means mostly about -30% to -49%
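THP-1 cells pretreated 1 hr with compounds (up to 57.5 uM final), then stimulated with LPS (250 ng/mL final) plus ATP (1.25 mM final); secreted IL-1B measured by AlphaLISA after 16 hr, decreased signal indicating inhibition.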
Numbers without * were called inactive; i = inactive; ? = inconclusive; nt = no result given; ! = repeats disagree; [ ] = remark or other dose. Rows were chosen to be rich in hits. Some 19% of all compounds tested hit in one or more screens of this group. Unless noted, the call rests on the fitted dose curve; in most records, active means well fitted curve in the direction sought with a large enough effect; inconclusive means small, poorly fitted or top-dose-only effect, or another doubt; inactive means no such curve, though single readings can be large; an effect the other way counts as inactive or inconclusive. Unless noted, on the % scale 0 is the no-effect control and ±100 the full control effect.

SMILES	HT1080 IDH1KD tx	DT40 TDP1 no CPT	HT1080-NT tox	DT40 TDP1 CPT	IL1B secr inh
CCN(C(=O)C(C)Cl)c1ccccc1 (stereo not drawn)	15%	4%	5%	0%	2
COc1ccc(CN2C(=O)CSCC2(C)C(=O)Nc2ccc3c(c2)OCCO3)cc1 (stereo not drawn)	0%	?	5%	?	-4
CC(C)(C)c1ccc(-c2n[nH]c(=S)n2CC2CCCO2)cc1 (stereo not drawn)	15%	16µM*	4%	?	19
C[C@@H]1CN([C@@H](C)CO)C(=O)Cc2cc(NC(=O)Nc3cccc4ccccc34)ccc2O[C@@H]1CN(C)Cc1ccc(C(F)(F)F)cc1	?	16µM*	-30%	?	nt
O=C(Cn1c(C(=O)OCCO)cc2ccccc21)c1ccccc1	-6%	?	-1%	8.2µM*	21
Cc1ccc(S(=O)(=O)N2CCC(NC(=O)C3CCCCC3)CC2)cc1	23%	-14%	13%	16%	13
COc1ccsc1C(=O)N1CCN(Cc2ccc3c(c2)OCO3)CC1	0%	-22%	-2%	-10%	0
CCC(C)Cn1c(/C=C/c2ccccc2)nc2ccccc21 (stereo not drawn)	nt	9.2µM*	nt	9.2µM*	nt
Cc1ccc(-c2nnc(NC(=O)Cc3ccc(F)cc3)o2)c(C)c1	-1%	12µM*	4%	10µM*	-13
CN(NC1OC(=O)c2ccccc21)c1ccccc1[N+](=O)[O-] (stereo not drawn)	6%	-5%	19%	9%	11
CN1CCN(c2ncc3nc(-c4cc(F)cc(F)c4)c(=O)n(-c4ccccc4)c3n2)CC1	nt	-18%	nt	-12%	nt
COc1cc2c(cc1OC)-c1c(OC)c(OC)cc3ccnc(c13)C2=O	-9%	4.1µM*	-6%	4.1µM*	?
COc1ccc(C(=O)C(CO)Oc2ccccc2OC)cc1OC (stereo not drawn)	-7%	-2%	1%	-5%	19
COc1cccc(/C=C/C(=O)OCC(=O)c2ccc3c(c2)NC(=O)CO3)c1OC	3%	-23%	2%	6%	6
O=[N+]([O-])c1ccc(/C=C/c2ccnc3ccccc23)c([N+](=O)[O-])c1	nt	20µM*	nt	35µM*	nt
COc1ccc2c(c1OC)C(=O)OC2Nc1nc(-c2cc3cc(Br)ccc3oc2=O)cs1 (stereo not drawn)	-25%	?	-26%	?	-56*
Cn1c2ccccc2c2cc(/C=N/NC(=O)c3ccc(N)cc3)ccc21	?	18µM*	?	?	?
COc1ccc(C(C)(O)c2nc(-c3ccc(OC)nc3)cs2)cc1 (stereo not drawn)	-12%	?	-22%	?	94
O=C(NCc1ccc2c(c1)OCO2)c1cc2n(n1)C(C(F)(F)F)CC(c1ccc3c(c1)OCO3)N2 (stereo not drawn)	-20%	-14%	-2%	?	0
COC(=O)CCN(C1CCCCC1)S(=O)(=O)c1ccc(S(=O)(=O)N2CCCCC2)cc1	24%	13µM*	-26%	29µM*	-13
Cc1ccsc1C1Cc2c(C(=O)NCc3cccnc3)c(=O)cc(C)n2-c2ccccc2S1 (stereo not drawn)	nt	-17%	nt	-1%[9.04 µM]	nt
CCOc1ccc(C(=O)Nc2ccc3c(c2)N(C(C)=O)CCC3)cc1OCC	nt	21µM*	nt	?	nt
Cc1nn(Cc2ccccc2Cl)c(C)c1NC(=O)NC12CC3CC(CC(C3)C1)C2	?	?	?	?	2
C=CCc1ccc(OCCCCN2CCC(C)CC2)c(OC)c1	-43%	16µM*	-17%	?	-7
CCNC(=S)N(CCO)Cc1cc2cc3c(cc2[nH]c1=O)OCO3	-1%	-28%	0%	-18%	-13
CCCc1cc(NCc2ccccn2)n2nc(C)c(-c3ccccc3)c2n1	?	0.92µM*	-25%	0.58µM*	22
Cc1ccccc1CNC(=O)C(C)N(c1ccccc1)S(C)(=O)=O (stereo not drawn)	nt	0%	nt	0%	nt
O=C(COc1ccc(F)cc1)Nc1ccc2nc(SCC(=O)N3CCCC3)sc2c1	nt	23µM*	nt	12µM*	nt
